Assay results taken from paper PMC9574860, “Chemical Toolkit for PARK7: Potent, Selective, and High-Throughput” (Journal of Medicinal Chemistry, 2022).
About 400 (5.1%) of roughly 7,900 compounds showed an effect of 50% or more. The sample holds strong results, similar compounds and a random draw of the others, so the mix is not that of the screen.

target: Parkinson's disease protein 7 (PARK7/DJ1) (human, UniProt Q99497); assay: primary screen, percent inhibition; read as competition with a fluorescent probe by fluorescence polarization; higher = more effect of the substance; settings: 100 µM
Sequence (Q99497 whole entry, looked up, the tested form may be a part): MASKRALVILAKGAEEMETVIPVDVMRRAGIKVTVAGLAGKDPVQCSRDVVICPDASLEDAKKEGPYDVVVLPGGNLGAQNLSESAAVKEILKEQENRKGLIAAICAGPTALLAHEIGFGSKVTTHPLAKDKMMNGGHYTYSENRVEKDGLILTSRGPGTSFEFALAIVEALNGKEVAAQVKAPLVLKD
Outline: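 Covalent fragments at 100 μM final were incubated 2 h with 0.2 μM PARK7, then 20 nM probe JYQ-107 added for a further 2 h. Fluorescence polarization read at 480/520 nm; relative FP loss versus reference controls gave remaining enzyme activity.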

Row | SMILES | Inhibition % [%]
1 | Cc1cc2ncn(CC3CO3)c2cc1C (centres unmarked) | 20.8
2 | O=C(CCl)N1CCN(C(=O)C2CC2)CC1 | 56.1
3 | COCc1ccc(CNC(=O)CCl)cc1 | 6.87
4 | C=CC(=O)Nc1cc(NC(=O)C2CCC2)ccc1F | 19.5
5 | CC1(C)OB(c2ccc3ccoc3c2)OC1(C)C | 9.89
6 | O=C(CCl)NCc1ccc(C(=O)N2CCOCC2)cc1 | 19.5
7 | O=S(=O)(F)c1ccc(Cl)cc1 | 27
8 | CC(=O)Nc1ccc(C(=O)CCl)cc1 | 82.5
9 | CC1CC1C(=O)N1CCCC(CS(=O)(=O)F)C1 (centres unmarked) | 71.5
10 | COc1ccc(N2CCN(CC3CO3)CC2)cc1 (centres unmarked) | 12.9
11 | COc1ccc(C(=O)CCl)c2c1C(=O)CO2 | 64.2
12 | Cl.N[C@@H]1CC[C@H](CS(=O)(=O)F)C1 (racemic) | 22.9
13 | N#Cc1ccc2c(n1)CCCC2 | 7.43
14 | CCN(Cc1ccc2c(c1)OCCO2)C(=O)CCl | 17.9
15 | Cc1cc(C(=O)CCl)c(C)n1CC(N)=O | 4.29
16 | O=C(O)C1CC(O)CN1C(=O)C=Cc1ccc(F)cc1 (centres unmarked) | 2.28
17 | O=C(O)c1ccoc1CS | 64.1
18 | O=S(=O)(F)c1ccc2[nH]ncc2c1 | 53
19 | O=C1N(c2ccccc2)C(c2ccco2)C1(F)F (centres unmarked) | 3.32
20 | N#CC(=Cc1ccc(-c2nc3ccccc3s2)o1)C(=O)O | 3.06
21 | O=C(CCl)NCC#Cc1ccccc1 | 1.08
22 | CN1CCC(n2cc(-c3ccc(S(=O)(=O)F)cc3)nn2)C1=O (centres unmarked) | 9.08
23 | Cn1ccc(NS(=O)(=O)C=Cc2ccc(Cl)cc2)n1 | 11.2
24 | CC(C)c1ccccc1OCC1CO1 (centres unmarked) | -4.39
25 | O=S(=O)(F)c1ccccc1Br | 44.3

Row | SMILES | Inhibition % [%]
26 | COC(=O)c1ccccc1N(C)C(=O)CCl | 6.59
27 | CCOc1cc(C)c(C)cc1S(=O)(=O)n1ccnc1C | 2.71
28 | CC1(C)OB(c2ccc(N)c(CO)c2)OC1(C)C | 7.71
29 | Nc1ccc(N2CCC2=O)cc1 | 16.5
30 | CCn1cc(C2NC(=O)C23CCOCC3)cn1 (centres unmarked) | 2.01
31 | Cc1cc(C(=O)Cn2cnc(C#N)n2)c(C)n1C | 18.2
32 | CCN(c1ccc(C(=O)CCl)cc1)S(C)(=O)=O | 95.1
33 | O=c1[nH]c(S)nc2[nH]ncc12 | 4.43
34 | CCOc1cc(C)ccc1S(=O)(=O)n1cccn1 | 0.108
35 | Cn1cnc(NS(=O)(=O)c2ccc(S(=O)(=O)F)cc2)n1 | 5.05
36 | CCOC1CC(c2nc(-c3cccc(B(O)O)c3)no2)C1 (centres unmarked) | -4.81
37 | CCc1nc(C#N)cc(NC2CSC2)n1 | -3.02
38 | N#Cc1nc(N2CCOCC2)ccc1Cl | 8.71
39 | Cc1cc(C)n(S(=O)(=O)N2CCCCC2)n1 | 7.02
40 | CCCn1c(C)nnc1CN(C#N)c1cc(C)ccc1F | 20.1
41 | C=CC(=O)N1CCC(CCC#N)CC1 | 8.36
42 | Cc1ccc(C(=O)CCl)cc1 | 32.3
43 | CCN(CCC#N)S(=O)(=O)C=Cc1ccccc1Cl | 6.99
44 | Cc1cc(C(=O)CCl)c(C)n1C1CCS(=O)(=O)C1 (centres unmarked) | 35.7
45 | NCC1CCCCN1C(=O)C=Cc1ccccn1 (centres unmarked) | 1.06
46 | C=CC(=O)Nc1ccc2ccc(=O)n(C)c2c1 | 7.33
47 | CC(C)n1ccnc1C(=O)CCl | 48.7
48 | C=CC(=O)Nc1cc2ccccc2nn1 | 95
49 | C#CC(=O)Nc1cc2ccccc2cc1C(=O)O | 29.8
50 | CC(C)(C)C(=O)NNS(=O)(=O)c1cccc(S(=O)(=O)F)c1 | 97.2

Row | SMILES | Inhibition % [%]
51 | COC(=O)C1CC(S(=O)(=O)F)CN1C(=O)c1cccs1 (centres unmarked) | 11
52 | C=CC(=O)N1CCCC1c1cccc2c1OCCO2 (centres unmarked) | 4.1
53 | CC1(CO)CCCC1Nc1ccc(C#N)nc1 (centres unmarked) | 6.61
54 | C=CC(=O)N1CCC(Oc2cccnc2N2CCCC2)C1 (centres unmarked) | 13.2
55 | O=C(Nc1ccccc1)NC1CN(c2ccccc2)C1=O (centres unmarked) | 5.74
56 | C=CC(=O)N1CCOCC1CC (centres unmarked) | 7.47
57 | C=CC(=O)N1CCC(C(=O)NCC(F)(F)F)C1 (centres unmarked) | 4.08
58 | C=CS(=O)(=O)c1cccc(C#N)c1 | 6.17
59 | O=C1OCCC1N1CCN(c2nccs2)CC1 (centres unmarked) | 2.57
60 | O=C(CCl)Nc1nc(-c2ccco2)cs1 | 21.8
61 | NC(=O)Nc1ccc(S(=O)(=O)F)cc1 | 18.9
62 | CN(C)C(=O)c1cccc(NC(=O)CCl)c1 | 12.2
63 | O=C1CCN1c1ccccc1 | 5.28
64 | Cc1cccc(-n2nnnc2SC2CC(C)OC2=O)c1 (centres unmarked) | 3.51
65 | Nc1ccccc1S(=O)(=O)F | 44.7
66 | C=C(C)Cn1c(C#N)nc(C)c1C | 2.82
67 | O=C(CCl)N1c2ccccc2Sc2ccccc21 | 1.08
68 | COC1CS(=O)(=O)CC1Cl (centres unmarked) | 8.34
69 | N#CC1(NC(=O)CCl)CCC1 | 20.1
70 | O=C(c1cccs1)N1CCC(S(=O)(=O)F)CC1 | 10.8
71 | O=C(CCl)Nc1ccc([N+](=O)[O-])cc1 | 32.8
72 | Cc1cnc2ccccc2c1S(=O)(=O)F | 95.2
73 | CC1(C)OB(c2ccco2)OC1(C)C | 7.09
74 | O=C(CCl)NCCCN1CCCC1=O | 3.35
75 | CC1CCC(N(C(=O)CCl)C2CC2)CC1 (centres unmarked) | 74.1

Row | SMILES | Inhibition % [%]
76 | C=CC(=O)NCc1cc2n(n1)CCCC2 | 10.1
77 | COc1cc(C(=O)O)ccc1S(=O)(=O)F | 31.2
78 | NC(=O)c1ccc(OCCCl)cc1 | -3.9
79 | C=CC(=O)N(Cc1ccccc1)c1cnn(C)c1 | 29.9
80 | CC(=O)Nc1ccc(NC(=O)CCl)cc1 | 4.19
81 | O=c1[nH]c(-c2ccccc2)no1 | 34.7
82 | CC(NC(=O)CCl)c1ccc(Cl)cc1 (centres unmarked) | 6.77
83 | CN(C)S(=O)(=O)c1ccc(NC(=O)CCCl)cc1 | 7.94
84 | C=CC(=O)Nc1cccc2c1CCN(S(C)(=O)=O)C2 | 3.82
85 | COc1ccc(CCNC(=O)n2ccnc2)cc1OC | 10.3
86 | NC(=O)Nc1ccc(C(=O)CCl)cc1 | 89.6
87 | N#Cc1cc(C(=O)Nc2ccccc2)c(N)nc1S | 1.51
88 | COC1CCN(c2nc(C#N)ccc2C)CC1 | 71.3
89 | COc1ccc(NC(=O)C(C#N)=Cc2ccco2)cn1 | 10.5
90 | N#Cc1cn(CCS)c(=O)[nH]c1=O | 75.1
91 | COc1ccc(C)cc1S(=O)(=O)Oc1ccccn1 | 17
92 | COc1ccc(CN(C)C(=O)CCl)cc1F | 58.3
93 | N#Cc1ccc(S(=O)(=O)F)cc1 | 60.6
94 | C=CC(=O)N1CCc2cc(F)ccc2C1 | 10.6
95 | CC1(C)OC1c1ccccc1 (centres unmarked) | 13.4
96 | O=C(CCCl)Nc1ccc(S(=O)(=O)N2CCCC2)cc1 | 3.33
97 | C=CC(=O)N1CCN(CC)C(=O)C1(C)C | 2.96
98 | C=CC(=O)NC1COC(C2CC2)C1 (centres unmarked) | 4.28
99 | O=C(CCl)NCCOc1ccc(Cl)cc1 | 20.3
100 | CCC(=O)Nc1ccc(C(=O)CCl)cc1 | 4.09

Row | SMILES | Inhibition % [%]
101 | CC1(C(=O)Nc2cccc(S(=O)(=O)F)c2)CCCC1 | 97.7
102 | O=C(CCl)Nc1ccc(Oc2ccccc2)cc1 | 84.2
103 | O=C(O)C=CC(=O)Nc1ccc(F)c(Cl)c1 | 8.72
104 | O=C1OCCC1Sc1ncnc2ccccc12 (centres unmarked) | 54.5
105 | CC(NC(=O)Cn1cnc(C#N)n1)c1ccc(F)cc1 (centres unmarked) | 4.98
106 | Cc1ccc(B2OC(C)(C)C(C)(C)O2)c(C#N)c1 | -0.714
107 | C=CC(=O)N1CCOCC2(CC2)C1 | 33.9
108 | Cn1ncc(C(=O)O)c1C#N | 13.7
109 | C=CC(=O)N1CCC[C@@H]2O[C@H](c3ccccc3)C[C@@H]21 (racemic) | 5.3
110 | N#Cc1ccc(Cl)cn1 | 8.27
111 | O=C(Nc1cccc(S(=O)(=O)F)c1)C1(CF)CCOCC1 | 95.3
112 | O=c1c2ccccc2ccn1CCS(=O)(=O)F | 95.1
113 | O=C(CCl)NC(=O)c1cccc([N+](=O)[O-])c1 | 31.5
114 | COc1cc(SC#N)ccc1O | 15.4
115 | O=C(CCl)N(C1CCCC1)C1CCS(=O)(=O)C1 (centres unmarked) | 7.16
116 | CN(Cc1ccc(N(C)C)cc1)C(=O)CCl.Cl | 71.3
117 | Cc1conc1NS(=O)(=O)c1cccc(S(=O)(=O)F)c1 | 99
118 | O=C(CCl)N1CCN(C(=O)Nc2ccccc2)CC1 | 64.2
119 | CN(CC(=O)Nc1ccc(F)cc1)C(=O)CCl | 94.2
120 | C=CC(=O)NCc1ccc(CN2CCCCCC2)cc1 | 13.2
121 | CC(C)Cn1c(N)c(C(=O)CCl)c(=O)n(C)c1=O | 6.06
122 | N#Cc1ncn(Cc2ccc(F)cc2Cl)n1 | 0.898
